A number with no mark means an inactive call.

In the first experiment the target is NADPH oxidase 2 (Homo sapiens) (UniProt P04839). As to the kind of experiment: NOX2-dependent H2O2 signal modulators, primary screen, NOX inhibitor project, cell-based, HEK293-NOX2, PMA-stimulated, Amplex Red fluorescence (AID 1159). Also: test concentration not given here. The settings on record: 45 min, higher = more signal, called active from +8 up or from −8 down.
Sequence of NADPH oxidase 2 (Homo sapiens) (P04839 whole entry, looked up): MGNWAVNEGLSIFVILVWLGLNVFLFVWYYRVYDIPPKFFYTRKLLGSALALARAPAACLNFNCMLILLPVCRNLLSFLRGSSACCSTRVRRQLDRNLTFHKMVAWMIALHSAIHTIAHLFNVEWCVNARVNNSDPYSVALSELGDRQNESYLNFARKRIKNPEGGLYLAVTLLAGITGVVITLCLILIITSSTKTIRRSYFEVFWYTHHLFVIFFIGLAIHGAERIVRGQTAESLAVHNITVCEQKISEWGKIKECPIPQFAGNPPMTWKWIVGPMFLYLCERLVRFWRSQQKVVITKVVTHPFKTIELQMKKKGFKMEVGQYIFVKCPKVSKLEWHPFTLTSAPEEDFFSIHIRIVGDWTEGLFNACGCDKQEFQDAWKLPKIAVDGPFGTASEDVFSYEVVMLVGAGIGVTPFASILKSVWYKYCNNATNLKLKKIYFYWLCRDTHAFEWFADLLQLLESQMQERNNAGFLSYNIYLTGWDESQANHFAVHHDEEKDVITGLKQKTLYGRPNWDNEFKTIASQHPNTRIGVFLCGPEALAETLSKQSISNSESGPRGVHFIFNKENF
With `COc1ccc(CCNC(=O)[C@@]2(Sc3ccc(C)cc3)CC(=O)N(C(C)C)[C@@H]2c2ccc(CO)cc2I)cc1`, the z-score is 0.446. For the compound `CC1(C)[C@@H]2CC(C(O)C3C=CC4C(=O)N(c5ccccc5)C(=O)C4N3Nc3ccc([N+](=O)[O-])cc3)=C[C@H]1C2` (stereo not given in full), the z-score is -0.0932. Same read-out and setting: to `NC(=O)NCC#Cc1ccc2c(c1)[C@]1(C(=O)N2)[C@H](c2ccccc2OCCO)N2[C@H](c3ccccc3)[C@H](c3ccccc3)OC(=O)[C@H]2[C@@H]1C(=O)Nc1nc2ccccc2s1` belongs 1.95; to `COC(=O)C(CC#Cc1ccc2c(c1)[C@]1(C(=O)N2)[C@H](C(=O)Nc2nc3ccccc3s2)[C@H]2C(=O)O[C@H](c3ccccc3)[C@H](c3ccccc3)N2[C@@H]1c1ccc(O)cc1)C(=O)OC`, 1.28. Same read-out and setting: to `C=CCC(OC(C)=O)[C@@H]1[C@@H](N(Cc2ccc(-c3cccc(C(F)(F)F)c3)o2)C(=O)c2ccc(C)cc2)c2cc(OCCCO)ccc2N1C(=O)Cc1ccc2ccccc2c1` (stereo not given in full) belongs -0.439; to `O=C1O[C@H](c2ccccc2)[C@H](c2ccccc2)N2[C@H]1[C@@H](C(=O)N1CCCCCCC1)[C@]1(C(=O)Nc3ccc(C#CC4=CCCCC4)cc31)[C@H]2c1ccc(OCCO)cc1`, -0.708; to `CCCCCN1CC=CC23O[C@@H]4C=CCCOC(=O)C4[C@H]2C(=O)N(CCCCCO)[C@@H]3C1=O` (stereo not given in full), 1.36. As to `COCCCNC(=O)[C@]1(CCC(=O)OC(C)(C)C)N=C(c2ccc(OCCCO)cc2)O[C@@H]1c1ccccc1CN=[N+]=[N-]`, the z-score was -0.974. Regarding `O=C1c2ccccc2[C@](Cc2ccccc2I)(C(=O)NCCN2CCOCC2)[C@H](c2ccc(CO)cc2)N1C1CCCCC1`, the z-score is 0.155. Still for that read-out and setting: to `COc1ccc([Si](C)(C)[C@H]2[C@H](CCO)O[C@@]3(C(=O)N(Cc4ccc(N(C=O)c5ccccc5)cc4)c4ccccc43)[C@@H]2C)cc1` belongs 0.118.

The target of a further experiment is NADPH oxidase 4 (Homo sapiens) (UniProt Q9NPH5). Description: NOX4-dependent H2O2 signal modulators, primary screen, NOX inhibitor project, cell-based, HEK293-NOX4, tetracycline-induced, Amplex Red fluorescence (AID 1160). Particulars: 45 min, higher = more signal, called active from +8 up or from −8 down.
Sequence of NADPH oxidase 4 (Homo sapiens) (Q9NPH5 whole entry, looked up): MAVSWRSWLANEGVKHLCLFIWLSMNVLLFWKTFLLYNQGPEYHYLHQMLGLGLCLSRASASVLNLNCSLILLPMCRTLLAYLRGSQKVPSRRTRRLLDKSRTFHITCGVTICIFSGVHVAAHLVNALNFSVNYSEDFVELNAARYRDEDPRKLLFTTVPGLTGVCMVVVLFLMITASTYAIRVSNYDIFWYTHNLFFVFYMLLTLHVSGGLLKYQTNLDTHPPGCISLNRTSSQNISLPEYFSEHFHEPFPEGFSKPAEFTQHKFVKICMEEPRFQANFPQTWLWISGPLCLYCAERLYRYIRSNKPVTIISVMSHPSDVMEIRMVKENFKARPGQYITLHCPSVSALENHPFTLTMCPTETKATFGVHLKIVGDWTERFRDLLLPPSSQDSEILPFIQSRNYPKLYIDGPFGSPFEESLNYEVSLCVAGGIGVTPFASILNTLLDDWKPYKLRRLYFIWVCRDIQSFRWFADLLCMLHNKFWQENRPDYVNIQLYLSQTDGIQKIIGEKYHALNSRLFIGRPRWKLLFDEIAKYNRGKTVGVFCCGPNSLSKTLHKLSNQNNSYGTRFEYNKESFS
In the case of `O=C1C2C=CC(C(O)Cc3ccccc3)N(n3cnnc3)C2C(=O)N1Cc1ccccc1` (stereo not given), the z-score is -1.69.

For `CCCC[C@@H]1C[C@H]1[C@@H](NC(=O)c1ccco1)c1ccc(-c2ccccc2)cc1`, the z-score was -3.5. For the compound `C[C@@]1([C@@H](NC(=O)c2ccc(-c3ccccc3)cc2)c2ccc(Cl)cc2)C[C@H]1C1CCCCC1`, the z-score was 0.205. The same measure, in the same setting: to `COC(=O)c1c(CC[C@@H](CO)NC(=O)NCCn2cc(C3(O)CCCC3)nn2)oc(C(C)=O)c1C(=O)OC` belongs 0.233; to `CC1(C)C2C=C(C(O)C3C=CC4C(=O)NC(=O)C4N3Nc3ccc(Cl)cc3Cl)C[C@@H]1C2` (stereo not given in full), -5.57. As for `NC(=O)NCC#Cc1ccc2c(c1)[C@]1(C(=O)N2)[C@H](C(=O)Nc2nc3ccccc3s2)[C@H]2C(=O)O[C@H](c3ccccc3)[C@H](c3ccccc3)N2[C@@H]1c1ccccc1OCCO`, the z-score was -0.228. On the same count and under the same terms, to `COC(=O)[C@@]1(Cc2ccc(F)cc2)[C@H]2c3cc(C(=O)N(C)C)n(Cc4cc(F)c(F)c(F)c4)c3C[C@H]2CN1C(=O)c1ccccc1` belongs 2.18; to `[N-]=[N+]=NCc1ccccc1[C@@H]1OC(c2ccc(OCCCO)cc2)=N[C@]1(Cc1ccccc1)C(=O)NCC(O)CO` (stereo not given in full), 1.7.

For the compound `COc1cc2c(cc1OC)CN(C(=O)[C@@H]1[C@H]3C(=O)O[C@H](c4ccccc4)[C@H](c4ccccc4)N3[C@H](c3ccc(O)cc3)[C@@]13C(=O)Nc1ccccc13)CC2`, the z-score is -0.339.

`[N-]=[N+]=Nc1ccccc1[C@H]1OC(c2ccc(OCCCO)cc2)=N[C@@]1(CCS(=O)(=O)c1ccccc1)C(=O)NCC(O)CO` (stereo not given in full): the z-score is -0.0647. Same read-out and setting: to `O=C1NC(=O)C2C1C=CC(C(O)c1cccs1)N2Nc1ccc(Cl)cc1Cl` (stereo not given) belongs -4.81. The same measure, in the same setting: to `C=CCNC(=O)[C@H]1[C@@H]2C(=O)O[C@@H](c3ccccc3)[C@@H](c3ccccc3)N2[C@@H](c2ccccc2OCCO)[C@]12C(=O)Nc1ccc(C#CCCO)cc12` belongs -0.546; to `CC(C)C(CO)N1C(=O)[C@@H]2C3C(=O)OCCC/C=C\[C@H]3OC23C=CCN(CCN2CCOCC2)C(=O)[C@@H]13` (stereo not given in full), 0.401.

On to `CC(=O)n1cc(C(O)C2C=CC3C(=O)N(c4ccccc4)C(=O)C3N2Nc2ccc([N+](=O)[O-])cc2)c2ccccc21` (stereo not given), for which the z-score is -2.56. On the same count and under the same terms, to `CCOC(=O)C[C@H]1[C@H](OC(=O)c2ccc(C(=O)c3ccccc3)cc2)[C@@H](NC(=O)c2ccc3ccccc3n2)c2cc(OCCCO)ccc2N1C(=O)c1ccccc1` belongs 1.06; to `COc1ccc(C#Cc2ccc3c(c2)[C@]2(C(=O)N3)[C@H](C(=O)NC[C@H](O)c3ccccc3)[C@H]3C(=O)O[C@H](c4ccccc4)[C@H](c4ccccc4)N3[C@@H]2c2ccc(O)cc2)cc1`, 0.118; to `N#Cc1ccc(NN2C(C(O)C(c3ccccc3)c3ccccc3)C=CC3C(=O)N(c4ccccc4)C(=O)C32)cc1` (stereo not given), -2.82.

With `Cc1ccccc1C(O)C1C=CC2C(=O)N(c3ccccc3)C(=O)C2N1Nc1ccc(C(C)C)cc1` (stereo not given), the z-score is -4.14. The same measure, in the same setting: to `CO[C@H]1O[C@H](CO)[C@@H](OC(=O)Nc2cccc(F)c2)[C@H](OC(=O)Nc2ccccc2)[C@@H]1OC(=O)Nc1ccccc1` belongs -0.322.

For `C=CCOC(=O)[C@H]1[C@@H]2C(=O)O[C@@H](c3ccccc3)[C@@H](c3ccccc3)N2[C@@H](c2ccc(OCCOC(=O)[C@H]3C[C@H]4C(=O)N[C@@H](CCCCNC(C)=O)C(=O)N4[C@H]3c3ccc(O)cc3)cc2)[C@]12C(=O)Nc1ccc(I)cc12`, the z-score is 0.823.

Turning to `Cc1nc2cc(Br)ccc2c(=O)o1`, the z-score is -0.0246.

Turning to `CCCC[C@H]1OB(O)C[C@H]2C1=C(COC)Cn1c(=O)n(-c3ccccc3)c(=O)n12`, the z-score is 0.317. Still for that read-out and setting: to `COc1ccc([Si](C)(C)[C@@H]2[C@@H](CCO)O[C@]3(C(=O)N(Cc4ccc(N(C=O)c5ccccc5)cc4)c4ccccc43)[C@H]2C)cc1` belongs 1.52. Still for that read-out and setting: to `CC(C)[Si](C#Cc1ccc(Oc2ccccc2)cc1)(O[Si](C#Cc1ccc(Oc2ccccc2)cc1)(C(C)C)C(C)C)C(C)C` belongs 1.46; to `CN1C=C(C(=O)OCCS(C)(=O)=O)C(C(=O)OCCS(C)(=O)=O)=CC(c2ccc(CO)cc2)=CC1C1CC1` (stereo not given), -1.13; to `COc1ccc(CCNC(=O)[C@@]2(Sc3ccc(C)cc3)CC(=O)N(C(C)C)[C@@H]2c2ccc(CO)cc2I)cc1`, -0.641. The same measure, in the same setting: to `CC1(C)[C@@H]2CC(C(O)C3C=CC4C(=O)N(c5ccccc5)C(=O)C4N3Nc3ccc([N+](=O)[O-])cc3)=C[C@H]1C2` (stereo not given in full) belongs -1.02. Take `NC(=O)NCC#Cc1ccc2c(c1)[C@]1(C(=O)N2)[C@H](c2ccccc2OCCO)N2[C@H](c3ccccc3)[C@H](c3ccccc3)OC(=O)[C@H]2[C@@H]1C(=O)Nc1nc2ccccc2s1`: the z-score was 1.32. In the case of `COC(=O)C(CC#Cc1ccc2c(c1)[C@]1(C(=O)N2)[C@H](C(=O)Nc2nc3ccccc3s2)[C@H]2C(=O)O[C@H](c3ccccc3)[C@H](c3ccccc3)N2[C@@H]1c1ccc(O)cc1)C(=O)OC`, the z-score is 0.602. Same read-out and setting: to `C=CCC(OC(C)=O)[C@@H]1[C@@H](N(Cc2ccc(-c3cccc(C(F)(F)F)c3)o2)C(=O)c2ccc(C)cc2)c2cc(OCCCO)ccc2N1C(=O)Cc1ccc2ccccc2c1` (stereo not given in full) belongs 1.04. The same measure, in the same setting: to `O=C1O[C@H](c2ccccc2)[C@H](c2ccccc2)N2[C@H]1[C@@H](C(=O)N1CCCCCCC1)[C@]1(C(=O)Nc3ccc(C#CC4=CCCCC4)cc31)[C@H]2c1ccc(OCCO)cc1` belongs 0.14. On the same count and under the same terms, to `CCCCCN1CC=CC23O[C@@H]4C=CCCOC(=O)C4[C@H]2C(=O)N(CCCCCO)[C@@H]3C1=O` (stereo not given in full) belongs 0.228. For the compound `COCCCNC(=O)[C@]1(CCC(=O)OC(C)(C)C)N=C(c2ccc(OCCCO)cc2)O[C@@H]1c1ccccc1CN=[N+]=[N-]`, the z-score was 0.289.

Consider `O=C1c2ccccc2[C@](Cc2ccccc2I)(C(=O)NCCN2CCOCC2)[C@H](c2ccc(CO)cc2)N1C1CCCCC1`, for which the z-score was 0.784. Still for that read-out and setting: to `COc1ccc([Si](C)(C)[C@H]2[C@H](CCO)O[C@@]3(C(=O)N(Cc4ccc(N(C=O)c5ccccc5)cc4)c4ccccc43)[C@@H]2C)cc1` belongs 0.859.

Source of the values: PubChem BioAssay.
